Compound activity from PubChem.
Giardia killer: Giardia lamblia killing; activity change, % at 7.66 µM, hits read low; Giardia lamblia trophozoite viability; 0.15% of 340,000 active; in the data active = activity change below about -80%; inconclusive = between about -30% and that limit;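 also: parasites exposed to compound for two days anaerobically before the ATP read; % is scaled to controls: 0 for no effect and ±100 for the full control effect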
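Anaerobic 48 hrs incubation at 37 deg C of 100 trophozoites/well with test compounds; ATPLite 1-Step luminescence, 15-30 min RT, reports cellular ATP as viability.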
IL2 activator: activators of IL-2 | IL-2 activation reporter assay, cell-based qHTS; stimulated with anti-CD3/CD4/CD28 beads; in transgenic mouse T cells | activation, % (series mostly up to about 46 µM) | 0.065% of 360,000 active | AID 652025; in the data active = activation above about 50%; inconclusive = mostly about 30% to 49%; also: 0% is about no effect
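Readout is EGFP and DsRed signal by fluorescent plate cytometry after 18 h at 37 degrees C. Transgenic mouse T cells (750/well) received compound for 60 min before bead stimulation (anti-CD3, anti-CD4, anti-CD28); memory T cells served as non-tolerant control.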
RXFP1 antagonist: RXFP1 (human) relaxin receptor antagonism. activity change, negative = inhibition, % at 57.5 µM. HEK293-RXFP1, relaxin-stimulated cAMP HTRF, 30 min; stronger effect = lower value. 0.59% of 350,000 active. AID 1259400;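 active = activity change of -60% or lower, but not beyond a set lower limit; inconclusive = change between -60% and -40%, or beyond the set limit; inactive = change above -40%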; also: % is scaled to controls: 0 for no effect and ±100 for the full control effect
Target sequence (Q9HBX9 whole entry, looked up): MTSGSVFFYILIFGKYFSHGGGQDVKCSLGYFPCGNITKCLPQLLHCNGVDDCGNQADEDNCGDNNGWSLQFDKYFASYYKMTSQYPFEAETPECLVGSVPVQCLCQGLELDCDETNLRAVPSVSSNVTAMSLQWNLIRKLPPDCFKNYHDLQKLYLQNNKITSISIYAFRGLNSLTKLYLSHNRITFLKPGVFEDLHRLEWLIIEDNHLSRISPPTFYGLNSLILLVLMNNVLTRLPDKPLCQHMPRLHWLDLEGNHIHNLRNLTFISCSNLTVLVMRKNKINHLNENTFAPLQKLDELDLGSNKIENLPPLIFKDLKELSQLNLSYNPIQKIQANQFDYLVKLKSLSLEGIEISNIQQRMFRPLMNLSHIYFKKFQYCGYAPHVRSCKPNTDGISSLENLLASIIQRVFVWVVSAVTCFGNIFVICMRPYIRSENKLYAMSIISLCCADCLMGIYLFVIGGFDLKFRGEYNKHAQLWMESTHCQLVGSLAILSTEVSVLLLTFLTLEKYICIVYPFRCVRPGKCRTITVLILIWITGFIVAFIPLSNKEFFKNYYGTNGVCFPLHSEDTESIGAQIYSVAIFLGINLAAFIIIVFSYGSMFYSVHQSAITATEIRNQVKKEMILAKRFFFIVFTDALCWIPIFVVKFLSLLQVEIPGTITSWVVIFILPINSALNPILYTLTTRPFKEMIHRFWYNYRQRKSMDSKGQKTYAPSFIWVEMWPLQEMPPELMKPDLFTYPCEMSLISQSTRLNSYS
BRCA1 expr up: BRCA1 expression activation | MCF7-BRCA1-FFLuc reporter, luminescence, 48 h; response scale: scaled: vehicle 0%, 10 µM genistein 100% | Potency, µM (titrated, usually from 46.1 µM), inactives show at the highest dose activation, usual class: activators | 1.1% of 380,000 active; also: potency is read from the fitted curve at half-maximal effect; nearly all actives have a fitted effect of over 80% in size
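Using MCF7 cells harboring a BRCA1 firefly luciferase reporter, plated 2 h before compound pinning, the screen measured luminescence after 48 h incubation. Responses were normalized to DMSO and 10 microM genistein, then fitted for concentration-effect.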
NPSR antagonist: blocks cAMP signaling of the human neuropeptide S receptor; Q6W5P4; CHO-NPSR cells, cAMP TR-FRET, antagonist mode; Potency, µM (series often up to 38.3 µM), for the others: top-dose activity change, negative = inhibition, most hits filed as inhibitors; 1% of 220,000 active; also: potency is read from the fitted curve at half-maximal effect; % is scaled to controls: 0 for no effect and ±100 for the full control effect; nearly all actives have a fitted effect of over 50% in size
RXFP1 ag: activates the human relaxin receptor RXFP1; Q9HBX9; HEK293T-RXFP1 cAMP TR-FRET, 30 min; response scale: percent of porcine relaxin response, buffer zero; Potency, µM (series often up to 57.5 µM), inactives show at the highest dose activation, actives largely listed as activators; 0.3% of 370,000 active; also: potency is read from the fitted curve at half-maximal effect; % is scaled to controls: 0 for no effect and ±100 for the full control effect; nearly all actives have a fitted effect of over 60% in size
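HEK293 cells stably expressing RXFP1, treated 30 min at 37C with compounds plus PDE4 inhibitor Ro 20174; cAMP measured by HTRF TR-FRET. Normalized to buffer and 29 nM porcine relaxin; EC50 by Hill fit.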
The depositor's hits bear a star; u = inconclusive; x = not tested or not shown; [ ] = remark or other dose. An excerpt weighted towards active compounds, which were near 1.9% of everything screened. Unless noted, calls follow the shape of the dose curve; as a rule, active = well fitted curve in the direction sought with a large enough effect; inconclusive = small, poorly fitted or top-dose-only effect, or another doubt; inactive = no such curve, though single readings can be large; an effect the other way counts as inactive or inconclusive.

SMILES	Giardia killer	IL2 activator	RXFP1 antagonist	BRCA1 expr up	NPSR antagonist	RXFP1 ag
COc1ccc(C2NC(c3ccc4c(c3)OCO4)=CC(c3ccccc3O)N2)cc1OC (configuration not stated)	-15	x	x	-13%	x	x
C(=Nc1ccc(/C=C/c2ccnc3ccccc23)cc1)c1ccco1	x	x	x	10%	x	x
CCN(CC)c1ccc(NC(=O)c2ccc(Br)o2)cc1	-8	0	-21	2.8µM*	u	1%
O=C(O)C=C1CCN(c2ncc(C(F)(F)F)cc2Cl)CC1	-13	-3	-2	11µM*	-6%[46.1 µM]	1%
CN(C)c1ccc(/C=C/c2ccc3cc(N)ccc3n2)cc1	x	x	x	-74%	x	x
Cc1cc([N+](=O)[O-])ccc1-c1ccc(/C=N/NC(=O)Cc2ccccc2)o1	13	18	-5	-6%	-29%	5%
Cc1cc(C)c2c(CC(=O)Nc3ccc(S(=O)(=O)N4CCCC(C)C4)cc3)coc2c1 (configuration not stated)	x	x	u	x	x	0%
CCOc1ccc(NC(=O)Nc2ccccc2SC)cc1	0	-5	-5	2.8µM*	13%	1%
Cc1ccc(-n2nnc(-c3cccnc3Cl)n2)cc1	8	0	x	3.5µM*	-6%	0%
Cc1ccc(-n2ncc(C(=O)Nc3ccc4c(c3)OCCO4)c2C2CCN(C(=O)OC(C)(C)C)CC2)cc1C	x	x	-11	x	x	-1%
CC(=O)NC12CC3CC(C1)CC(C(=O)NCc1ccc(C)cc1)(C3)C2	2	-1	-68*	-4%	x	-1%
Clc1ccc(CCNc2ncnc3nc[nH]c23)cc1	-4	-4	x	u	-8%	0%
COc1cc2c(NC3CCN(C)CC3)nc(N3CCCN(C)CC3)nc2cc1OCCN(C)C	x	x	x	-7%	x	x
Cc1ccc(NS(=O)(=O)c2ccc(-c3cc(C)no3)cc2)c(C)c1	x	x	7	x	x	0%
Cc1nn(C)c(C)c1CNC(=O)Nc1ccc2c(c1)OCO2	-10	2	-21	u	17%	0%
COc1ccc(NC(=S)Nc2cc(C)ccn2)c(OC)c1	-25	0	2	79%	-11%[46.1 µM]	0%
CCOc1ccc(N(CC(=O)Nc2ccc(C)c(C)c2)S(C)(=O)=O)cc1	-9	-1	-4	2µM*	x	0%
N#CC1=C(N)C(C#N)(C#N)[C@H](c2cccnc2)[C@H]2CN(C(=O)OCc3ccccc3)CC=C12	32	0	7	-36%	-38%	1%
O=C(NC(=S)Nc1ccccc1)c1cccs1	-18	0	-4	5.6µM*	x	-2%
Cc1ccc(-c2csc(NS(=O)(=O)c3cccc(F)c3)n2)o1	-8	0	-75*	-12%	x	x
Cc1nc2cccnc2n1-c1cccc(C(=O)N2CCN(c3cccc(Cl)c3)CC2)c1	x	x	-64*	x	x	19%
NC1CCc2ccc([N+](=O)[O-])cc21 (configuration not stated)	x	x	x	17%	x	x
COc1ccccc1NC(=O)c1ccc([N+](=O)[O-])o1	-96*	1	12	-80%	x	x
Cc1ccc(S(=O)(=O)c2nnn3c2nc(NCc2cccs2)c2sccc23)cc1C	x	x	-31	x	x	3%
COc1ccc(C2Nc3ccccc3C(=O)N2c2ccccc2F)cc1COc1ccc(NC(C)=O)cc1 (configuration not stated)	14	x	x	0%	x	x
O=C(NCc1ccc2c(c1)CCO2)Nc1ccccc1	-14	-2	1	1.8µM*	-14%	-1%
COc1ccc2c3n([n+]([O-])c2c1)CCN=C3c1cc(Cl)c(N)c(Cl)c1	-93*	0	x	-45%	x	1%
CC(=O)c1cccc(NC(=O)c2cc(-c3ccco3)on2)c1	6	1	-14	10µM*	x	4%
CCc1cccc(NC(=O)Nc2cccs2)c1	-22	0	-25	11µM*	18%[46.1 µM]	-1%
CC(C)CN(CC(C)C)c1ccc(/C=C/c2nc3ccccc3s2)cc1	x	x	x	-4%	x	x
